{"source": "the supplement of paper PMC7695840", "key": {"[1]": {"test_system": "Staphylococcus aureus MW2 delta-mecA (mecA-)", "assay": "normalized GFP fluorescence (growth of mecA- strain) (fraction of control range); higher = more growth of mecA- strain", "conditions": "compound concentration: 150 uM; cefoxitin: subinhibitory; fluorescent label: GFP", "how_it_was_run": "(§1)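 Two pre-induced S. aureus MW2 strains, one with the gene labeled by DsRed and one lacking it labeled by GFP, were mixed 1:1 in LB with a subinhibitory antibiotic dose set daily. The mix went at 5 µL/well onto 150 μM compound (1.5% DMSO) in 1536-well plates, single replicate, and grew unshaken 20 h at 37 °C, 90% humidity. DsRed (540/590) and GFP (485/520) values were scaled per plate between single-strain control medians, and plates with high untreated ratios or rows with DsRed/GFP >10 were left out.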"}, "[2]": {"test_system": "Staphylococcus aureus MW2 (mecA+)", "assay": "normalized DsRed fluorescence (growth of mecA+ strain) (fraction of control range); higher = more growth of mecA+ strain", "conditions": "compound concentration: 150 uM; cefoxitin: subinhibitory; fluorescent label: DsRed", "how_it_was_run": "as §1"}}, "note": "Counter-ions that a name gives are not always drawn.", "data": [{"compound": "Cc1ccnc2c1NC(=O)c1cccnc1N2C1CC1", "values": [{"measurement": "normalized GFP fluorescence", "setting": "[1]", "result": 0.755}, {"measurement": "normalized DsRed fluorescence", "setting": "[2]", "result": 0.431}]}, {"compound": "C[C@@H]1CC(=O)NN=C1c1ccc(NN=C(C#N)C#N)cc1", "note": "[Levosimendan]", "values": [{"measurement": "normalized GFP fluorescence", "setting": "[1]", "result": 0.00346}, {"measurement": "normalized DsRed fluorescence", "setting": "[2]", "result": 0.512}]}, {"compound": "C=CC[C@@H]1/C=C(\\C)C[C@H](C)C[C@H](OC)[C@H]2O[C@@](O)(C(=O)C(=O)N3CCCC[C@H]3C(=O)O[C@H](/C(C)=C/[C@@H]3CC[C@@H](O)[C@H](OC)C3)[C@H](C)[C@@H](O)CC1=O)[C@H](C)C[C@@H]2OC", "values": [{"measurement": "normalized GFP fluorescence", "setting": "[1]", "result": 0.0654}, {"measurement": "normalized DsRed fluorescence", "setting": "[2]", "result": 1.59}]}, {"compound": "CCN(CC)C(=O)c1ccc(O)c(OC)c1", "values": [{"measurement": "normalized GFP fluorescence", "setting": "[1]", "result": 0.00273}, {"measurement": "normalized DsRed fluorescence", "setting": "[2]", "result": 0.0959}]}, {"compound": "CCN[C@@H]1C[C@H](N)[C@@H](O[C@H]2OC(CN)=CC[C@H]2N)[C@H](O)[C@H]1O[C@H]1OC[C@](C)(O)[C@H](NC)[C@H]1O", "values": [{"measurement": "normalized GFP fluorescence", "setting": "[1]", "result": 0.695}, {"measurement": "normalized DsRed fluorescence", "setting": "[2]", "result": 0.952}]}, {"compound": "CN(C)c1nc(N(C)C)nc(N(C)C)n1", "values": [{"measurement": "normalized GFP fluorescence", "setting": "[1]", "result": 0.159}, {"measurement": "normalized DsRed fluorescence", "setting": "[2]", "result": 0.887}]}, {"compound": "CC1=C(/C=C/C(C)=C/C=C/C(C)=C\\C(=O)O)C(C)(C)CCC1", "note": "[Isotretinoin]", "values": [{"measurement": "normalized GFP fluorescence", "setting": "[1]", "result": 0.0743}, {"measurement": "normalized DsRed fluorescence", "setting": "[2]", "result": 1.06}]}, {"compound": "NCCc1ccc(O)c(O)c1", "values": [{"measurement": "normalized GFP fluorescence", "setting": "[1]", "result": 0.483}, {"measurement": "normalized DsRed fluorescence", "setting": "[2]", "result": 0.728}]}, {"compound": "CNS(=O)(=O)CCc1ccc2[nH]cc(C3CCN(C)CC3)c2c1", "note": "[Naratriptan HCl]", "values": [{"measurement": "normalized GFP fluorescence", "setting": "[1]", "result": 0.395}, {"measurement": "normalized DsRed fluorescence", "setting": "[2]", "result": 0.662}]}, {"compound": "N#Cc1c(N(CC(=O)O)CC(=O)O)sc(C(=O)O)c1CC(=O)O", "note": "[Strontium ranelate (Protelos)]", "values": [{"measurement": "normalized GFP fluorescence", "setting": "[1]", "result": 0.212}, {"measurement": "normalized DsRed fluorescence", "setting": "[2]", "result": 0.694}]}, {"compound": "CCCCCCCCCCC[C@@H](C[C@@H]1OC(=O)[C@H]1CCCCCC)OC(=O)[C@H](CC(C)C)NC=O", "values": [{"measurement": "normalized GFP fluorescence", "setting": "[1]", "result": 0.94}, {"measurement": "normalized DsRed fluorescence", "setting": "[2]", "result": 0.482}]}, {"compound": "Clc1ccc(C(Cn2ccnc2)OCc2ccc(Sc3ccccc3)cc2)c(Cl)c1", "note": "(centres undefined) [Fenticonazole nitrate]", "values": [{"measurement": "normalized GFP fluorescence", "setting": "[1]", "result": -0.002}, {"measurement": "normalized DsRed fluorescence", "setting": "[2]", "result": 0.0182}]}, {"compound": "CN(C)C(=N)NC(=N)N", "values": [{"measurement": "normalized GFP fluorescence", "setting": "[1]", "result": 0.544}, {"measurement": "normalized DsRed fluorescence", "setting": "[2]", "result": 0.887}]}, {"compound": "CN(C)CCC=C1c2ccccc2C=Cc2ccccc21", "values": [{"measurement": "normalized GFP fluorescence", "setting": "[1]", "result": 0.0981}, {"measurement": "normalized DsRed fluorescence", "setting": "[2]", "result": 1.21}]}, {"compound": "OC[C@H]1O[C@@H](n2cnc3c2N=CNC[C@H]3O)C[C@@H]1O", "note": "[Pentostatin]", "values": [{"measurement": "normalized GFP fluorescence", "setting": "[1]", "result": 0.461}, {"measurement": "normalized DsRed fluorescence", "setting": "[2]", "result": 0.689}]}, {"compound": "COc1cc2nccc(Oc3ccc(NC(=O)Nc4cc(C)on4)c(Cl)c3)c2cc1OC", "note": "[Tivozanib (AV-951)]", "values": [{"measurement": "normalized GFP fluorescence", "setting": "[1]", "result": 0.445}, {"measurement": "normalized DsRed fluorescence", "setting": "[2]", "result": 1.09}]}, {"compound": "COc1cc2c3cc1Oc1cc(ccc1O)C[C@@H]1c4c(cc(OC)c(O)c4Oc4ccc(cc4)C[C@@H]3N(C)CC2)CC[N+]1(C)C", "values": [{"measurement": "normalized GFP fluorescence", "setting": "[1]", "result": 0.357}, {"measurement": "normalized DsRed fluorescence", "setting": "[2]", "result": 0.607}]}, {"compound": "C=C1[C@H](CO)[C@@H](O)C[C@@H]1n1cnc2c(=O)[nH]c(N)nc21", "note": "[Entecavir hydrate]", "values": [{"measurement": "normalized GFP fluorescence", "setting": "[1]", "result": 0.319}, {"measurement": "normalized DsRed fluorescence", "setting": "[2]", "result": 0.447}]}, {"compound": "C=C1/C(=C\\C=C2/CCC[C@]3(C)[C@@H]([C@H](C)CCCC(C)(C)O)CC[C@@H]23)C[C@@H](O)C[C@@H]1O", "note": "[Calcitriol (Rocaltrol)]", "values": [{"measurement": "normalized GFP fluorescence", "setting": "[1]", "result": -0.00685}, {"measurement": "normalized DsRed fluorescence", "setting": "[2]", "result": 1}]}, {"compound": "O=C1O[C@H]([C@@H](O)CO)C(O)=C1O", "values": [{"measurement": "normalized GFP fluorescence", "setting": "[1]", "result": 0.78}, {"measurement": "normalized DsRed fluorescence", "setting": "[2]", "result": 0.485}]}, {"compound": "CN1CCN(C(c2ccccc2)c2ccccc2)CC1", "values": [{"measurement": "normalized GFP fluorescence", "setting": "[1]", "result": 0.231}, {"measurement": "normalized DsRed fluorescence", "setting": "[2]", "result": 1.32}]}, {"compound": "COc1cc2nccc(Oc3ccc(NC(=O)NC4CC4)c(Cl)c3)c2cc1C(N)=O", "note": "[E7080 (Lenvatinib)]", "values": [{"measurement": "normalized GFP fluorescence", "setting": "[1]", "result": 0.528}, {"measurement": "normalized DsRed fluorescence", "setting": "[2]", "result": 0.638}]}, {"compound": "CN1CCN(CC(=O)N2c3ccccc3C(=O)Nc3cccnc32)CC1", "values": [{"measurement": "normalized GFP fluorescence", "setting": "[1]", "result": 0.28}, {"measurement": "normalized DsRed fluorescence", "setting": "[2]", "result": 0.759}]}, {"compound": "Cc1ccnc(NS(=O)(=O)c2ccc(N)cc2)n1", "values": [{"measurement": "normalized GFP fluorescence", "setting": "[1]", "result": 0.459}, {"measurement": "normalized DsRed fluorescence", "setting": "[2]", "result": 0.528}]}, {"compound": "Nc1nc2[nH]cnc2c(=S)[nH]1", "values": [{"measurement": "normalized GFP fluorescence", "setting": "[1]", "result": 0.329}, {"measurement": "normalized DsRed fluorescence", "setting": "[2]", "result": 1.33}]}, {"compound": "CCc1cccc2c3c([nH]c12)C(CC)(CC(=O)O)OCC3", "note": "(centres undefined)", "values": [{"measurement": "normalized GFP fluorescence", "setting": "[1]", "result": 0.0954}, {"measurement": "normalized DsRed fluorescence", "setting": "[2]", "result": 0.562}]}, {"compound": "Oc1ccc(C2CNCCc3c2cc(O)c(O)c3Cl)cc1", "note": "(centres undefined)", "values": [{"measurement": "normalized GFP fluorescence", "setting": "[1]", "result": 0.582}, {"measurement": "normalized DsRed fluorescence", "setting": "[2]", "result": 0.979}]}, {"compound": "OC[C@H]1O[C@@H](c2ccc(Cl)c(Cc3ccc(O[C@H]4CCOC4)cc3)c2)[C@H](O)[C@@H](O)[C@@H]1O", "values": [{"measurement": "normalized GFP fluorescence", "setting": "[1]", "result": 0.499}, {"measurement": "normalized DsRed fluorescence", "setting": "[2]", "result": 0.698}]}, {"compound": "CC(C)(C)NC[C@H](O)COc1ccccc1C1CCCC1", "values": [{"measurement": "normalized GFP fluorescence", "setting": "[1]", "result": 0.435}, {"measurement": "normalized DsRed fluorescence", "setting": "[2]", "result": 0.586}]}, {"compound": "COCCCC/C(=N\\OCCN)c1ccc(C(F)(F)F)cc1", "values": [{"measurement": "normalized GFP fluorescence", "setting": "[1]", "result": 0.551}, {"measurement": "normalized DsRed fluorescence", "setting": "[2]", "result": 0.562}]}, {"compound": "Cc1ccc(NC(=O)c2ccc(CN3CCN(C)CC3)cc2)cc1Nc1nccc(-c2cccnc2)n1", "note": "[Imatinib Mesylate]", "values": [{"measurement": "normalized GFP fluorescence", "setting": "[1]", "result": 0.184}, {"measurement": "normalized DsRed fluorescence", "setting": "[2]", "result": 0.918}]}, {"compound": "Clc1ccccc1CN1CCc2sccc2C1", "values": [{"measurement": "normalized GFP fluorescence", "setting": "[1]", "result": 0.281}, {"measurement": "normalized DsRed fluorescence", "setting": "[2]", "result": 0.684}]}, {"compound": "O=C(O)c1cc(/N=N/c2ccc(S(=O)(=O)Nc3ccccn3)cc2)ccc1O", "note": "[Sulfasalazine (Azulfidine)]", "values": [{"measurement": "normalized GFP fluorescence", "setting": "[1]", "result": 0.311}, {"measurement": "normalized DsRed fluorescence", "setting": "[2]", "result": 0.584}]}, {"compound": "CCOC(=O)[C@H](CCc1ccccc1)N[C@@H](C)C(=O)N1[C@H](C(=O)O)C[C@H]2CCCC[C@@H]21", "values": [{"measurement": "normalized GFP fluorescence", "setting": "[1]", "result": 0.598}, {"measurement": "normalized DsRed fluorescence", "setting": "[2]", "result": 0.51}]}, {"compound": "CO[C@H]1C(=O)[C@]2(C)[C@@H](OC)C[C@H]3OC[C@@]3(OC(C)=O)[C@H]2[C@H](OC(=O)c2ccccc2)[C@]2(O)C[C@H](OC(=O)[C@H](O)[C@@H](NC(=O)OC(C)(C)C)c3ccccc3)C(C)=C1C2(C)C", "note": "[Cabazitaxel (Jevtana)]", "values": [{"measurement": "normalized GFP fluorescence", "setting": "[1]", "result": 0.256}, {"measurement": "normalized DsRed fluorescence", "setting": "[2]", "result": 1.24}]}, {"compound": "Cn1cnc([N+](=O)[O-])c1Sc1ncnc2[nH]cnc12", "values": [{"measurement": "normalized GFP fluorescence", "setting": "[1]", "result": 0.269}, {"measurement": "normalized DsRed fluorescence", "setting": "[2]", "result": 1.03}]}, {"compound": "O.O.O.O.O=C([O-])CC(O)(CC(=O)[O-])C(=O)[O-].[Li+].[Li+].[Li+]", "values": [{"measurement": "normalized GFP fluorescence", "setting": "[1]", "result": 0.18}, {"measurement": "normalized DsRed fluorescence", "setting": "[2]", "result": 1.09}]}]}
